Source: PubChem BioAssay
mIDH1 inhibitor – blocks human mutant IDH1 R132H enzyme; O75874; IDH1-R132H enzyme, NADPH consumption, diaphorase/resazurin fluorescence; 390,000 tested, 0.093% active; AID 602179; Potency, µM (highest dose often 76.6 µM), inactives show at the highest dose activity change, negative = inhibition, actives largely listed as inhibitors; also: potency is read from the fitted curve at half-maximal effect; % is scaled to controls: 0 for no effect and ±100 for the full control effect; nearly all actives have a fitted effect of over 65% in size
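IDH1-R132H (0.5 ug/mL) preincubated 30 min with compound, then NADPH (0.016 mM) and alpha-KG (2 mM) added; 80 min at RT, pH 7.5. Remaining NADPH coupled via diaphorase/resazurin to fluorescence (540/590 nm); concentration-response curves normalized to no-enzyme control.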
B2AR arrestin – beta2AR (human) beta-arrestin recruitment activity; P07550; beta-arrestin recruitment to beta2AR, cell-based reporter; Potency, µM (highest dose often 46.1 µM), for the others: at the highest dose activation, actives largely listed as activators; 330,000 tested, 0.02% active; AID 492947;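 also: potency is read from the fitted curve at half-maximal effect; 0% = DMSO controls and full agonism = EC100 isoproterenol or metaproterenol; nearly all actives have a fitted effect of over 65% in size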
DRD3 antagonist – D3 dopamine receptor (human) antagonism; AID 652054; D3R cells, DiscoveRx beta-arrestin luminescence, antagonist mode; hits give low values; max response, negative = inhibition, %; 360,000 tested, 2.5% active; P35462; in the data active = max response below about -50%; inconclusive = no clear call, values can overlap the other calls; also: % is scaled to controls: 0 for no effect and ±100 for the full control effect
Target sequence (P35462 whole entry, looked up): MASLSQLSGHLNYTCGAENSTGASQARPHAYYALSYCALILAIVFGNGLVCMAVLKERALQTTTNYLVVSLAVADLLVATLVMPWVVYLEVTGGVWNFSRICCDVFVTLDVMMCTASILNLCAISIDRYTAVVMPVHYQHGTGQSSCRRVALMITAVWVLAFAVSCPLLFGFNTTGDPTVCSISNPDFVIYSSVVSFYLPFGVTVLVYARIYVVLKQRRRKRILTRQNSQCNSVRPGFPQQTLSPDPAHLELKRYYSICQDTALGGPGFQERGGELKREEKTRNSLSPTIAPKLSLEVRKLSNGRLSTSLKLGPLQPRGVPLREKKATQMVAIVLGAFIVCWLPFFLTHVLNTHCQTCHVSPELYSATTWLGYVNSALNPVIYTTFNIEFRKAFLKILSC
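Cells expressing the human receptor were seeded at 1500 cells/well, incubated overnight at 37 degrees C in 5% CO2, then exposed to library compounds with dopamine controls for 90 minutes at 37 degrees C before luminescent detection.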
D3 ag – agonists of human D3 dopamine receptor; 410,000 tested, 0.58% active; D3R DiscoveRx beta-arrestin cells, luminescence, 90 min; max activation, %; AID 652048; in the data active = max activation above about 30%; also: 0% is about no effect
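Agonist-mode cell screen: cells plated at 1500/well and incubated overnight at 37 °C, then exposed to library compounds for 90 min at 37 °C. Detection reagent was added for 30–60 min at room temperature, and luminescence was read.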
Integrin act MD – activators of alpha7 integrin expression for muscular dystrophy | Potency, µM (titrated, usually from 38.3 µM), inactives show top-dose activation, hits mostly activators | 350,000 tested, 0.064% active | alpha7betagal myoblasts, beta-gal FDG fluorescence, 48 h;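 also: potency is read from the fitted curve at half-maximal effect; 100% = response of the positive control SU9516; nearly all actives have a fitted effect of over 60% in size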
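alpha7betagal+/- myoblasts (passage 13, 250/well) treated 48 h at 37C with compounds at 1:260 dilution of DMSO stock. Lysed, then beta-galactosidase activity read as FDG fluorescence (ex 480/em 540) after 30 min, with pre-read for autofluorescence.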
* marks the source's active call; other numbers are inactive results; ? = inconclusive; · = no result given. Most compounds without a hit are left out; they make up all but 2.9% or so of the library. Unless noted, calls follow the shape of the dose curve; as a rule, active = well fitted curve in the direction sought with a large enough effect; inconclusive = small, poorly fitted or top-dose-only effect, or another doubt; inactive = no such curve, though single readings can be large; an effect the other way counts as inactive or inconclusive.

SMILES	mIDH1 inhibitor	B2AR arrestin	DRD3 antagonist	D3 ag	Integrin act MD
Cc1cccc(N2CCN(CCCNC(=O)Cn3ncc4c([nH]c5ccccc54)c3=O)CC2C)c1 (configuration not stated)	3.5%	·	·	-15.1	·
CC(C)(CO)NCC(O)COc1ccc2c(c1)CCC2 (configuration not stated)	-10.0%	-0.3%	6.1	0.5	1.6%
Cc1nc2ccccc2c2c1C(=O)NC2=O	·	-0.5%	·	·	·
CCOc1ccccc1NC(=S)NC(=O)CCCOc1ccc(Cl)cc1Cl	16.8%	-0.9%	-109.5*	-6.1	6.7%
CCOC(=O)Cc1nn(CC)c(=O)c2ccccc12	-7.0%	-0.7%	2.0	4.2	43.2%
COc1ccc(Br)cc1CN(C)C(C)C(=O)Nc1cc([N+](=O)[O-])ccc1OC (configuration not stated)	3.9%	-0.6%	-3.4	-17.1	-13.8%
COc1ccc([N+](=O)[O-])cc1NC(=O)C(C)N(C)Cc1ccc(Br)cc1 (configuration not stated)	3.0%	-0.3%	-64.3*	-24.0	-25.8%
CCCCOc1ccc(C(=O)Nc2onc3c2CCCC3)cc1	13.9%	·	·	-1.8	·
CCN(CC)CCNC(=O)c1ccc2c(=O)n3nc(Nc4ccccc4)sc3nc2c1	29.1%	·	·	-17.3	·
COc1ccc(-c2ccc3oc(-c4ccc(OC)cc4)c(-c4ccc(OC)cc4)c3c2)cc1	-9.2%	·	14.9	71.8*	4.8%
COc1ccc(CCNc2oc(/C=C/c3cc(OC)c(OC)c(OC)c3)nc2C#N)cc1OC	3.3%	·	·	12.8	·
COc1ccc(C(=O)NC2CC3CCCC(C2)N3Cc2ccccc2)cc1OC (configuration not stated)	-2.0%	0.5%	-94.0*	-24.9	5.3%
Clc1ncc(CN2CCN(c3ccccc3)CC2)s1	1.7%	-0.2%	-12.2	39.2*	3.4%
CCCC1CCc2[nH]nc(C(=O)NN)c2C1 (configuration not stated)	-17.7%	-0.6%	-26.0	-12.5	1.0%
CCCNC(=O)NS(=O)(=O)c1cnccc1Sc1ccc(Cl)c(Cl)c1	2.8%	-0.8%	-53.4*	9.9	-6.9%
Cn1c(Cc2ccccc2)nnc1SCC(=O)NC1CCCCC1	2.8%	-0.3%	-22.7	-2.2	-2.3%
CC(C)(C)OC(=O)NC1CC2CCCC(C1)N2Cc1ccccc1 (configuration not stated)	2.0%	-0.7%	-85.5*	-21.2	11.8%
Cc1ccc2c(c1)c1c(n2CC(O)CN2CCCCCC2)CCCC1 (configuration not stated)	-3.2%	0.0%	-68.0*	-2.1	-61.6%
C[C@@H]1CN([C@@H](C)CO)C(=O)CCCn2nncc2CO[C@H]1CN(C)C(=O)c1ccccc1	-13.2%	·	-24.7	-0.2	6.3%
CCOC(=O)c1ccc(NC2SC(=O)N(Cc3cccc(C(=O)O)c3)C2=O)cc1 (configuration not stated)	-20.2%	·	·	10.8	·
C=CCN(CC=C)C(=S)NC(=O)c1ccc(OC)cc1	-2.8%	?	-68.5*	6.7	-184.7%
COc1cc(/C=C/CN2CCC(C(=O)NC(c3ccc(F)cc3)c3ccc4ccccc4n3)CC2)ccc1OC(C)=O (configuration not stated)	·	·	-110.4*	-25.7	·
Cc1cc(/C=N/NC(N)=S)c(C)n1-c1ccc(Br)cc1	-5.1%	?	-67.2*	-13.3	-8.3%
OC(CN1CCN(c2ccccc2Cl)CC1)c1ccccc1 (configuration not stated)	10.9%	-0.2%	-84.3*	-2.3	-37.3%
COCCCNC(=O)CC(NS(=O)(=O)c1ccc(C)cc1)c1ccco1 (configuration not stated)	5.2%	0.3%	-58.0*	8.7	-12.6%
SMILES	mIDH1 inhibitor	B2AR arrestin	DRD3 antagonist	D3 ag	Integrin act MD
COC(=O)c1cccc(C#CC(NP(=O)(c2ccccc2)c2ccccc2)c2ccccc2)c1 (configuration not stated)	-10.1%	1.1%	-16.2	-13.4	-36.6%
C[C@@H](CN1C2=NC[C@H](C)N2C[C@H]1Cc1ccc(O)cc1)NC(=O)CCC1CCCCC1	2.2%	-0.3%	-66.3*	-84.2	-3.1%
Fc1ccccc1N1CCN(Cc2cnc(Cl)s2)CC1	0.0%	0.2%	-20.6	49.7*	-4.0%
O=[N+]([O-])c1ccc2nc(-[n+]3c(-c4ccccc4)cc(-c4ccccc4)cc3-c3ccccc3)[nH]c2c1	3.9%	10.7%	28.3	0.6	-53.5%
O=C(c1cc2ccccc2cc1OCC(O)CN1CCCCC1)N1CCCCC1 (configuration not stated)	-15.8%	5.8%	-85.3*	-17.5	-46.4%
COCCOC(=O)c1c(C)oc2ccc(OCc3cc(C(=O)OC)oc3C)cc12	4.7%	6.8%	28.4	48.3*	11.3%
Cc1ccccc1C(=O)NCc1ccc2c(c1)CCN2C(=O)c1ccccc1	-9.9%	·	·	-5.6	·
CC1(C)Cc2c(C#N)c(N3CCN(C(=O)c4ccccc4)CC3)nc(-c3ccco3)c2CS1	-1.3%	-0.6%	-26.4	-4.1	-25.0%
O=C1Nc2ccc(F)cc2C12Nc1ccccc1-c1nnc(SCc3ccccc3)nc1O2 (configuration not stated)	0.1%	-3.8%	-80.6*	-37.4	0.0%
CCN(CC)c1ccc2c(c1)oc(=O)c1c(Cl)cc(=O)oc12	?	3.6%	-91.1*	-12.2	-54.8%
O=C1NC[C@H](CC2CCCCC2)N(CCc2cccc3ccccc23)C1=O	·	·	-24.8	-8.4	·
CCCCCCCN(CC)CCCC(O)c1ccc(NS(C)(=O)=O)cc1 (configuration not stated)	·	·	·	-26.4	·
COCCNC(=O)CN1C(=O)c2cccnc2Oc2ccc(Cl)cc21	1.5%	·	·	4.5	·
O=C(c1ccccc1)N1CCN(CCc2ccccc2)CC1	-0.1%	0.4%	-5.9	-19.4	2.3%
Cc1ccc(S(=O)(=O)NC(=O)N[C@@H](C)Cc2ccccc2)cc1	·	·	·	5.7	·
C[C@@]12C(=O)N(CCO)CC(=O)N1[C@H](/C=C/c1ccccc1)[C@@H]1C(=O)N(c3ccccc3)C(=O)[C@@H]12	-0.3%	0.2%	-59.4*	-4.4	3.3%
CC1CCN(CCCCOc2ccccc2Br)CC1	-5.3%	11.8%	-54.1*	-19.3	-45.5%
O=C(CCC(=O)Nc1ccc(Br)cc1)N/N=C/c1cc([N+](=O)[O-])ccc1O	-1.7%	0.0%	-58.8*	-15.0	?
COc1ccc(-c2noc(-c3nnn(-c4ccc(C(C)C)cc4)c3C)n2)cc1OC	·	·	·	36.3*	·
COc1ccc(CNCc2cccc3ccccc23)cc1	6.1%	0.3%	-60.0*	-7.9	-70.7%
COc1c(OC(C)=O)ccc(/C=C/c2ccc3cccc(OC)c3n2)c1[N+](=O)[O-]	?	-0.6%	-20.8	-7.2	2.5%
CCN1CCN(Cc2ccc(NC(=O)c3cc(NC(=O)c4cc5cccc(OC)c5o4)cc(OC)c3)cc2C(F)(F)F)CC1	0.6%	-0.4%	-58.1*	-9.9	-59.8%
COc1cc(OC)cc(C(=O)NCC(=O)Nc2ccc(-c3ccccc3)cc2)c1	5.0%	0.7%	-59.5*	-24.1	-11.0%
COc1cc(Br)cc(C=Nc2cccc(C(F)(F)F)c2)c1O	-3.1%	-0.7%	-80.7*	-14.2	-13.1%
O=C(NNC(=S)Nc1ccccc1)c1cc(-c2cccnc2)nc2ccccc12	2.0%	0.3%	-9.0	-3.9	5.5%
Cc1cc(/C=N/NC(N)=S)c(C)n1-c1cccc(Cl)c1	-2.2%	8.3%	-0.8	-8.2	22.5%
CN(C)S(=O)(=O)N(CC(=O)N1CCOCC1)c1ccccc1	-2.3%	0.2%	-52.3*	-7.3	16.2%
